The results in this text go back to PubChem BioAssay (EPA / NIEHS).

Common to all, as to details: mRNA level, 48 h; actives raise or lower the signal
Read-out in assay [1]: Cytochrome P450 7A1 (Homo sapiens) (UniProt P22680)
Description: LTEA_HepaRG_CYP7A1: Life Technologies and Expression Analysis (LTEA) Assay for Cytochrome P450 7A1 (CYP7A1) using HepaRG (AID 2283496). The gist of the method:
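HepaRG cells plated 48 h, then switched to serum-free induction medium and exposed in duplicate for 48 h to 8-point half-log series from 100 uM in 0.5% DMSO. CYP7A1 mRNA by qRT-PCR (TaqMan), normalized to ACTB/GAPDH/POLR2A; bidirectional fit versus DMSO.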

Read-out in assay [2]: Glutathione S-Transferase (GSTA2), GSTA2 (gene 2939)
Description: LTEA_HepaRG_GSTA2: Life Technologies and Expression Analysis (LTEA) Assay for Glutathione S-Transferase (GSTA2) using HepaRG (AID 2283497). In outline: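 Differentiated human HepaRG cells were exposed in duplicate for 48 h in serum-free induction medium, 8 points from 100 uM top in half-log steps, 0.5% DMSO. GSTA2 mRNA was measured by TaqMan qRT-PCR, normalized to ACTB, GAPDH and POLR2A; bidirectional fit versus DMSO.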

Read-out in assay [3]: Glutamate-cysteine ligase catalytic (GCLC), GCLC (gene 2729)
Description: LTEA_HepaRG_GCLC: Life Technologies and Expression Analysis (LTEA) Assay for Glutamate-cysteine ligase catalytic (GCLC) using HepaRG (AID 2283498). In outline:
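Differentiated HepaRG cells exposed 48 h in serum-free induction medium, eight-point half-log series topping at 100 uM in 0.5% DMSO, duplicates. GCLC mRNA by qRT-PCR normalized to ACTB, GAPDH and POLR2A, fitted bidirectionally versus DMSO.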

Read-out in assay [4]: growth arrest and DNA damage 45 (GADD45G), GADD45G (gene 10912)
Description: LTEA_HepaRG_GADD45G: Life Technologies and Expression Analysis (LTEA) Assay for growth arrest and DNA damage 45 (GADD45G) using HepaRG (AID 2283499). In outline:
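Human hepatic HepaRG line treated 48 h with chemicals (eight concentrations, half-log steps from 100 uM); transcript induction or repression of GADD45G scored by qRT-PCR versus DMSO vehicle.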

Read-out in assay [5]: Glutamate-cysteine ligase regulatory (GCLM), GCLM (gene 2730)
Description: LTEA_HepaRG_GCLM: Life Technologies and Expression Analysis (LTEA) Assay for Glutamate-cysteine ligase regulatory (GCLM) using HepaRG (AID 2283500). In outline:
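Differentiated HepaRG cells exposed 48 h in serum-free induction medium to eight half-log concentrations up to 100 uM (0.5% DMSO). GCLM mRNA by TaqMan qRT-PCR, normalized to ACTB, GAPDH and POLR2A; bidirectional fit versus DMSO.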

Read-out in assay [6]: Glutathione S-transferase M3 (GSTM3), GSTM3 (gene 2947)
Description: LTEA_HepaRG_GSTM3: Life Technologies and Expression Analysis (LTEA) Assay for Glutathione S-transferase M3 (GSTM3) using HepaRG (AID 2283501). In outline: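 Changes in GSTM3 expression, an oxidative-stress marker, were scored by bidirectional curve fitting against 0.5% DMSO vehicle. Human HepaRG cultures received chemicals for 48 h in duplicate, highest concentration 100 uM with half-log dilutions.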

Read-out in assay [7]: Heat shock 70 kDa protein 1 (HSPA1A), gene 3303
Description: LTEA_HepaRG_HSPA1A: Life Technologies and Expression Analysis (LTEA) Assay for Heat shock 70 kDa protein 1 (HSPA1A) using HepaRG (AID 2283502). The gist of the method: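 Human HepaRG cells in serum-free induction medium were exposed in duplicate for 48 h to 8 half-log concentrations, highest 100 uM, in 0.5% DMSO. HSPA1A mRNA read by TaqMan qRT-PCR, normalized to ACTB, GAPDH, POLR2A, fitted bidirectionally against DMSO.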

Read-out in assay [8]: Hypoxia-inducible factor 1-alpha (Homo sapiens) (UniProt Q16665)
Description: LTEA_HepaRG_HIF1A: Life Technologies and Expression Analysis (LTEA) Assay for Hypoxia-inducible factor 1 (HIF1A) Trancription factor using HepaRG (AID 2283503). In outline: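 Differentiated HepaRG cells in serum-free induction medium exposed 48 h, in duplicate, to 8-point half-log series from 100 uM in 0.5% DMSO. HIF1A mRNA measured by TaqMan qRT-PCR, normalized to ACTB/GAPDH/POLR2A, fitted bidirectionally versus DMSO.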

Read-out in assay [9]: 3-Hydroxy-3-Methylglutaryl-CoA Synthase 2 (HMGCS2), HMGCS2 (gene 3158)
Description: LTEA_HepaRG_HMGCS2: Life Technologies and Expression Analysis (LTEA) Assay for 3-Hydroxy-3-Methylglutaryl-CoA Synthase 2 (HMGCS2) using HepaRG (AID 2283504). In outline: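 Expression of HMGCS2 in human HepaRG liver cells is measured by qRT-PCR 48 h after dosing (highest 100 uM, half-log series, 0.5% DMSO). Values come from bidirectional concentration-response fitting with DMSO as baseline.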

Read-out in a further assay: HGF (gene 3082)
Description: LTEA_HepaRG_HGF: Life Technologies and Expression Analysis (LTEA) Assay for Hepatocyte Growth Facto (HGF) using HepaRG (AID 2283505). The gist of the method:
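Gain or loss of HGF mRNA in human HepaRG liver cells after 48 h chemical exposure; eight concentrations up to 100 uM with 0.5% DMSO vehicle, quantified by TaqMan qRT-PCR.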

Read-out in assay [10]: Insulin Like Growth Factor 1 (IGF1), IGF1 (gene 3479)
Description: LTEA_HepaRG_IGF1: Life Technologies and Expression Analysis (LTEA) Assay for Insulin Like Growth Factor 1 (IGF1) using HepaRG (AID 2283506). In outline: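 Differentiated HepaRG cells in serum-free induction medium, exposed 48 h in duplicate to 8 half-log concentrations up to 100 uM in 0.5% DMSO. IGF1 mRNA by Fluidigm qRT-PCR, normalised to ACTB, GAPDH and POLR2A.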

Read-out in assay [11]: Intercellular Adhesion Molecule 1 (ICAM1), ICAM1 (gene 3383)
Description: LTEA_HepaRG_ICAM1: Life Technologies and Expression Analysis (LTEA) Assay for Intercellular Adhesion Molecule 1 (ICAM1) using HepaRG (AID 2283507). The gist of the method:
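Gain or loss of transcript in HepaRG hepatic cells is quantified by qRT-PCR after 48 h chemical exposure (up to 100 uM, half-log steps), with DMSO as baseline.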

Read-out in assay [12]: Insulin-like growth factor-binding protein 1 (IGFBP1), IGFBP1 (gene 3484)
Description: LTEA_HepaRG_IGFBP1: Life Technologies and Expression Analysis (LTEA) Assay for Insulin-like growth factor-binding protein 1 (IGFBP1) using HepaRG (AID 2283508). In outline:
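mRNA induction or loss was quantified by qRT-PCR after 48 h chemical exposure of human HepaRG cells, with 0.5% DMSO as vehicle and baseline. Concentration-response over eight points up to 100 uM.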

Read-out in assay [13]: Interleukin 6 (IL6), IL6 (gene 3569)
Description: LTEA_HepaRG_IL6: Life Technologies and Expression Analysis (LTEA) Assay for Interleukin 6 (IL6) using HepaRG (AID 2283509). The gist of the method: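 HepaRG cells exposed in duplicate for 48 h to eight half-log concentrations, top 100 uM, in 0.5% DMSO serum-free induction medium. mRNA measured by qRT-PCR, normalized to ACTB, GAPDH and POLR2A. Bidirectional fit versus DMSO.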

Read-out in assay [14]: Interleukin 6 Receptor (IL6R), IL6R (gene 3570)
Description: LTEA_HepaRG_IL6R: Life Technologies and Expression Analysis (LTEA) Assay for Interleukin 6 Receptor (IL6R) using HepaRG (AID 2283510).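 On AC50: TaqMan qRT-PCR signal normalized to ACTB GAPDH and POLR2A housekeeping genes.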 In outline: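 Differentiated HepaRG cells, plated 48 h, then exposed in duplicate for 48 h in serum-free induction medium to 8 half-log concentrations (top 100 uM, 0.5% DMSO). IL6R mRNA measured by TaqMan qRT-PCR, normalized to ACTB/GAPDH/POLR2A; bidirectional fit vs DMSO.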

Read-out in assay [15]: Potassium channel subfamily K member 1 (KCNK1), KCNK1 (gene 3775)
Description: LTEA_HepaRG_KCNK1: Life Technologies and Expression Analysis (LTEA) Assay for Potassium channel subfamily K member 1 (KCNK1) using HepaRG (AID 2283511). In outline: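 Differentiated HepaRG cells, 48 h exposure in serum-free induction medium with 0.5% DMSO; 8 concentrations, half-log from 100 uM, duplicate. KCNK1 mRNA by qRT-PCR, normalized to ACTB, GAPDH, POLR2A; bidirectional fit vs DMSO.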

Read-out in assay [16]: Keratin 19 (KRT19), KRT19 (gene 3880)
Description: LTEA_HepaRG_KRT19: Life Technologies and Expression Analysis (LTEA) Assay for Keratin 19 (KRT19) using HepaRG (AID 2283512). In outline:
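Gene-expression endpoint in the human liver line HepaRG after 48 h exposure to up to 100 uM test chemical with 0.5% DMSO vehicle; KRT19 mRNA by qRT-PCR, analyzed bidirectionally versus DMSO.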

Read-out in assay [17]: JUN Transcription Factor, JUN (gene 3725)
Description: LTEA_HepaRG_JUN: Life Technologies and Expression Analysis (LTEA) Assay for JUN Transcription Factor using HepaRG (AID 2283513). In outline: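 HepaRG cells, 48 h post-plating, exposed 48 h in serum-free induction medium to 8-point half-log series (top 100 uM, 0.5% DMSO), duplicate; mRNA by qRT-PCR (TaqMan, Fluidigm), normalized to ACTB/GAPDH/POLR2A; bidirectional fit vs DMSO.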

Read-out in assay [18]: Lipase C (LIPC), LIPC (gene 3990)
Description: LTEA_HepaRG_LIPC: Life Technologies and Expression Analysis (LTEA) Assay for Lipase C (LIPC) using HepaRG (AID 2283514). In outline: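 HepaRG cells, 48 h after plating, treated in duplicate for 48 h in serum-free induction medium over 8 half-log concentrations from 100 uM, 0.5% DMSO. LIPC mRNA by TaqMan qRT-PCR normalized to ACTB/GAPDH/POLR2A; bidirectional fit versus DMSO.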

Read-out in assay [19]: Lipoprotein lipase (LPL), LPL (gene 4023)
Description: LTEA_HepaRG_LPL: Life Technologies and Expression Analysis (LTEA) Assay for Lipoprotein lipase (LPL) using HepaRG (AID 2283515). In outline: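 Differentiated HepaRG cells, plated 48 h, then exposed 48 h in serum-free induction medium to 8 concentrations (top 100 uM, half-log steps) in 0.5% DMSO, duplicate. LPL mRNA measured by qRT-PCR, normalized to ACTB, GAPDH and POLR2A.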

“And” between values parts separate entries of the source, which are not always exact repeats. Identical values can stand only once. Some structures have more than one record in an assay (separate samples or runs), and their calls can disagree. The source made the active and inactive calls. How the source made its calls: active means hit-call score of the fitted dose curve at least 0.9, where 1 is the maximum; inactive means score below 0.9.

Hypoxia-inducible factor 1-alpha (Homo sapiens), sequence (Q16665 whole entry, looked up): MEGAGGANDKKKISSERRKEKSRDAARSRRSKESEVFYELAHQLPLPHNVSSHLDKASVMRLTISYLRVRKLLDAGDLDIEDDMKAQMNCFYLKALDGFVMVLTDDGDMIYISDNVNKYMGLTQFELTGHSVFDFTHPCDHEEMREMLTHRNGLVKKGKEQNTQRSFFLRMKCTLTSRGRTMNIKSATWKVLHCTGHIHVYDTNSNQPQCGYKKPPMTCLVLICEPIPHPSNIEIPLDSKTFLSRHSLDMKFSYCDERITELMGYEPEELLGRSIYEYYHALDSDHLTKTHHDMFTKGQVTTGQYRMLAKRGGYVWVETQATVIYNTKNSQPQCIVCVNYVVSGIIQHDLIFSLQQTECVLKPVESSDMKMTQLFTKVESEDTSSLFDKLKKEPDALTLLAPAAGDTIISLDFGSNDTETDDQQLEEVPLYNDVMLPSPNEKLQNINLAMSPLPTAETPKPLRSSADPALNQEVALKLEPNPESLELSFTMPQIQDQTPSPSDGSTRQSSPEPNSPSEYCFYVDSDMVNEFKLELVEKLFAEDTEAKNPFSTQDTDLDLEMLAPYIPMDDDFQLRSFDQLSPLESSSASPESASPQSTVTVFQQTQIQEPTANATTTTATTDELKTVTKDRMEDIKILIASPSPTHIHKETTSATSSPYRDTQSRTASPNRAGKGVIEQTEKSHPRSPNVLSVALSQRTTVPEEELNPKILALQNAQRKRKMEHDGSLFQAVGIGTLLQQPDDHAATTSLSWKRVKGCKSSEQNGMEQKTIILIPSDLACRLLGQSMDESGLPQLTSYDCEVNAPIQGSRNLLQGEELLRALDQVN

Consider `CCCCOCCOCCO`, for which the compound was called inactive in assay [1], in [2], in assay [3], in [4], in [5] and in [6]. For the same compound, the outcome (in assay [7]; in [8]; in assay [9]; with HGF (gene 3082); in assay [10]; in assay [11]) was inactive. For the same compound, the outcome in assay [12], in [13], in [14], in assay [15], in assay [16] and in assay [17] was inactive. In addition, the call in [18] and in assay [19] was inactive.

As for `CC/C(=C(\c1ccccc1)c1ccc(OCCN(C)C)cc1)c1ccccc1`, the result in assay [1], in assay [2], in assay [3], in [4], in [6] and in assay [8] was inactive. The outcome (in assay [9]; with HGF (gene 3082); in assay [10]; in assay [14]; in [16]; in assay [18]) was inactive. The outcome in assay [19] was inactive. Also, the AC50 (usually the concentration giving half of the maximal activity seen) is 70.2 µM (active) in assay [2]; 90.5 µM (active) in assay [4]; 74 µM (active) and 50 µM (active) in assay [5]; 74.8 µM (active) and 76.4 µM (active) in assay [7]; 82 µM (active) in assay [8]; 66 µM (active) in [9]. Also, the AC50 in [10] was 84.6 µM (active); in assay [11], 85.1 µM (active) and 99.2 µM (active); in assay [12] it was 65.9 µM (active) and 57 µM (active); in assay [13], 71.4 µM (active) and 92.3 µM (active); in [14], 93.4 µM (active); in assay [16], 11.2 µM (active). The AC50 in assay [17] is 74.6 µM (active) and 89.2 µM (active); in assay [18] it was 93.9 µM (active); in [19], 76.5 µM (active).

Take `C[C@]12CC[C@@H]3c4ccc(O)cc4CC[C@H]3[C@@H]1CC[C@@H]2O`: the compound was classed as inactive in assay [1], in assay [2], in assay [3], in [4], in [5] and in [6]. The outcome (in [7]; in [9]; with HGF (gene 3082); in assay [11]; in [12]; in assay [13]) was inactive. Further, the outcome in assay [14], in assay [15], in [16], in assay [17], in assay [18] and in assay [19] was inactive. Also, the AC50 in assay [10] was 31.2 µM (active).
